Consider five compounds from PubChem BioAssay.

Inconclusive results are not listed. Active and inactive are the calls of the source.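 Rule for the calls, unless noted: active = differentiation response of at least 50%, scaled between solvent and reference control, from cells with both markers; inactive = the rest.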

The term inhibition denotes the drop in the measured response relative to a control, in per cent.

Assay [1] can be described thus: yeast TOR pathway RPL19A-GFP modulators, primary screen, cell-based, S. cerevisiae, multiplex flow cytometry (AID 1862; in the data active = percent of DMSO control GFP below about 86%;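 note: lower values mimic rapamycin by blocking the RPL19A rise seen in DMSO cells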). Conditions: S. cerevisiae RPL19A-GFP strain, flow cytometry fluorescence, 3 h; at 10 µM; stronger effect = lower value. In general terms: Flow cytometry measures light scatter and fluorescence of single cells or particles in a stream.
Assay [2] in a line: modulators of MEP2-GFP levels in yeast, primary screen, S. cerevisiae, multiplex flow cytometry (AID 1867;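 active = GFP response, as percent of the DMSO control, above the screen-wide mean plus 3 SD, about 139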;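 note: median GFP channel fluorescence of barcode-gated MEP2-GFP cells measured by flow cytometry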). Conditions: S. cerevisiae MEP2-GFP strain, 3 h, at 10 µM, stronger effect = higher value, 100% means same as DMSO wells.
The nature of assay [3]: modulators of CIT2-GFP expression in yeast, primary screen, S. cerevisiae, GFP fusion, multiplex flow cytometry (AID 1870;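 active = percent response above a set limit, the screen-wide mean plus 3 SD, cut at about 130% in these data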;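 note: barcoded CIT2-GFP strain pooled with four other GFP strains with rapamycin as positive control; median GFP fluorescence per well over plate mean of DMSO wells so 100% = DMSO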). Conditions: 3 h, at 10 µM, stronger effect = higher value.
Assay [4] is described as follows: modulators of LAP4-GFP expression in yeast, primary screen, S. cerevisiae, multiplex flow cytometry (AID 1873;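 active = GFP signal, as percent of the solvent control, above the screen mean plus 3 SD, about 149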). Particulars: 3 h, at 10 µM, stronger effect = higher value.
A short description of assay [5]: modulators of AGP1-GFP expression in yeast TOR pathway, primary screen, cell-based, multiplex flow cytometry, S. cerevisiae (AID 1887;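 active = GFP signal above the screen-wide mean plus 3 SD, that is over about 124.5% of the solvent control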;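 note: AGP1-GFP fusion strain of S. cerevisiae within a five-strain barcoded multiplex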). Conditions: 3 h, at 10 µM, stronger effect = higher value.
Assay [6] is described as follows: inhibitors of CD8+ T cell-vesicle binding, pilot screen, LFA-1/ICAM-1 modulator project, MLPCN validation set, flow cytometry (AID 2523;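 active = response below a set limit, under 55% cells CD8-positive and vesicle-bound, and CD8 cells' 90th-percentile brightness under 279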;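 for vesicle binding response: mean PE anti-B7-1 fluorescence of CD8+ cells relative to row control; 100% = QL9-loaded vesicles with DMSO vehicle in the same plate row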). Particulars: 2C mouse CD8+ T cells, at 7 µM, stronger effect = lower value; double positive events: measured here: CD8+/vesicle+ event percentage.
Assay [7] concerns the target Integrin beta-1 (Homo sapiens) + Integrin alpha-4 (Homo sapiens) (UniProt P13612+P05556). Put plainly: inhibition of HUTS-21 binding to VLA-4, pilot screen, VLA-4 allosteric modulator project, U937 cells, HUTS-21 mAb, flow cytometry, validation set (AID 2674;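 active = inhibition above 50%, about 3 SD of the validation set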;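 note: antibody binding induced by the VLA-4 ligand LDV present at three times its Kd; 0% = LDV ligand with antibody and no compound and 100% = antibody without LDV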). Particulars: HUTS-21 LIBS mAb binding, at 6.7 µM, stronger effect = higher value, binding induced by LDV ligand.
Assay [8] can be described thus: superoxide lowering in aged yeast cells, pilot screen, validation compound set (AID 2706;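 active = superoxide response below 65% of plate, a cut near 3 SD across the whole screen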;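 note: yeast exposed to compound for one week at 30 degrees C before staining; 100% = mean of all compound wells on the same plate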). Conditions: S. cerevisiae aging, superoxide DHE fluorescence; at 10 µM; stronger effect = lower value.
Assay [9] concerns the target Beta-adrenergic receptor kinase 1 (Homo sapiens) (UniProt P25098). Put plainly: GRK2 binders displacing RNA aptamer, biochemical, validation, human GRK2, bead flow cytometry (AID 488806;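 active = aptamer binding inhibition above 30%, about 3 SD of noise from non-fluorescent compounds; inactive = inhibition at or below 30%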). Particulars: bead-bound GRK2, FAM-aptamer displacement, at 10 µM, stronger effect = higher value.
Assay [10] deals with Beta-2 adrenergic receptor (Homo sapiens) (UniProt P07550). Briefly: beta2AR agonists driving receptor internalization, pilot screen, cell-based, FAP fluorogen, flow cytometry, validation set (AID 504459;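 active = percent response above 42, roughly 3 SD of non-fluorescent test compounds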;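 note: agonist-driven loss of surface beta2AR via internalization measured by FAP dye flow cytometry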). Particulars: Am2.2-beta2AR cells, FAP surface receptor flow cytometry; at 10 µM; stronger effect = higher value.
Chain of Beta-2 adrenergic receptor (Homo sapiens) (P07550 whole entry, looked up): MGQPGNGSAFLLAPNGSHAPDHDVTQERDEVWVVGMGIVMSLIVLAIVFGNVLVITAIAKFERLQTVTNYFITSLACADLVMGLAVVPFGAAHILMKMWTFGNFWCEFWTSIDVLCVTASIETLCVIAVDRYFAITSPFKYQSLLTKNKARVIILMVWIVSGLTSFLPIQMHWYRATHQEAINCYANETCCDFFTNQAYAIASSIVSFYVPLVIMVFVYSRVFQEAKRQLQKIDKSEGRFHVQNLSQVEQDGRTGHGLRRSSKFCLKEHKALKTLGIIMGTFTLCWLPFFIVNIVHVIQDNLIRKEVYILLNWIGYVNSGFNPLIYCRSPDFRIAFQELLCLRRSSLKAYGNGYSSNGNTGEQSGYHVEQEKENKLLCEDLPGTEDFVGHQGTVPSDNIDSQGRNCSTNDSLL
The target of assay [11] is AP-2 complex subunit beta (Homo sapiens) (UniProt P63010). Put plainly: inhibitors of arrestin peptide binding to AP2, pilot screen, biochemical, validation set, GST-AP2 beads, flow cytometry (AID 504541;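 active = inhibition above 54%, about 3 SD of non-fluorescent compounds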;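 note: AP2 carries R879A mutation and is captured from E. coli lysate; bead-bound FITC arrestin peptide fluorescence measuring arrestin peptide binding to AP2; 0% = DMSO wells and 100% = excess unlabeled arrestin peptide control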). Particulars: FITC arrestin peptide, at 10 µM, stronger effect = higher value, AP2 beta2 appendage fragment, R879A mutant.
Chain of AP-2 complex subunit beta (Homo sapiens) (P63010 whole entry, looked up, the tested form may be a part, one chain of several): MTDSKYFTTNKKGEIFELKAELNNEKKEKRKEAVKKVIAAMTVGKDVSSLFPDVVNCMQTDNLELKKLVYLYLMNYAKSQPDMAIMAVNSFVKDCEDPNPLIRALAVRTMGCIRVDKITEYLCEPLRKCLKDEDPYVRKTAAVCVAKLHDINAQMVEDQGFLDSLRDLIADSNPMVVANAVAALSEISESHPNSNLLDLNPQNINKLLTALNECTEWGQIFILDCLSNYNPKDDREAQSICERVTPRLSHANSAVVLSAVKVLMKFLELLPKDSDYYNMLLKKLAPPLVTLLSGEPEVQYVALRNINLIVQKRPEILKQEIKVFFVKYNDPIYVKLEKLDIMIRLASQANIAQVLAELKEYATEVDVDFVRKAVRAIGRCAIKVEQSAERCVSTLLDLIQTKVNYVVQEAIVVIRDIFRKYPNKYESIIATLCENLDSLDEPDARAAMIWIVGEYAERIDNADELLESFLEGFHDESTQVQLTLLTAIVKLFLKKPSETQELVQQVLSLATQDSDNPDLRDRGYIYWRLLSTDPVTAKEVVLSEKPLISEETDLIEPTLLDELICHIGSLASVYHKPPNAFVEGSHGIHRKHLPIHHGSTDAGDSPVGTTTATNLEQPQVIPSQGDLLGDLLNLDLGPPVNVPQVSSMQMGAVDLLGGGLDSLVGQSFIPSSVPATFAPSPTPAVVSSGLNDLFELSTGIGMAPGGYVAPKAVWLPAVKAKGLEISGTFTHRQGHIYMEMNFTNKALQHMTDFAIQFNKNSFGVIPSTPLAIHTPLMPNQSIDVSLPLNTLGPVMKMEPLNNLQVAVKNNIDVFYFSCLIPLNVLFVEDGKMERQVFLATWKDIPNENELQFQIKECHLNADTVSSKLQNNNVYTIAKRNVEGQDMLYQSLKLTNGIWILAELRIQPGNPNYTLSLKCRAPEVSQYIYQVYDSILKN
Assay [12] in a line: yeast V-ATPase proton transport modulators, S. cerevisiae, pHLuorin, HTS validation (AID 504600; in the data active = response above about 15%;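 note: plate controls were DMSO for no effect and reference compound for full effect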). Particulars: S. cerevisiae pHLuorin cytosolic pH, at 10 µM, stronger effect = higher value.
Assay [13] deals with anti-desmoglein-3 scFv antibody binding to human DSG3. Put plainly: inhibitors of anti-DSG3 scFv binding to DSG3, pilot screen, biochemical, validation compound set, bead-based, flow cytometry (AID 588368;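 active = binding below the plate cutoff, the plate median minus 3 SD, with a reading above zero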;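 note: signal is the median channel fluorescence of bead-bound GFP antibody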). Conditions: Protein G beads, DSG3-Fc, scFv-GFP binding, at 10 µM, stronger effect = lower value.
Assay [14] is described as follows: inhibitors of fungal efflux pumps CDR1, CDR2, MDR1, pilot screen, validation compound set, multiplex, phenotypic (AID 588506;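 active = efflux inhibition above 0.42, the validation set average plus 4 SD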;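 note: Nile Red retained in cells so higher fluorescence means more efflux inhibition; 0 = negative control wells and 1 = enniatin B 25 µM full block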). Particulars: S. cerevisiae pump-expressing triplex, Nile Red efflux flow cytometry; at 10 µM; stronger effect = higher value; the pumps come from Candida albicans.
Assay [15] has as its target ATP-binding cassette sub-family B member 6 (Homo sapiens) (UniProt Q9NP58). Put plainly: ABCB6 transporter inhibitors, pilot screen, K562-ABCB6 cells, flow cytometry, validation set (AID 588550;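 active = inhibition above the screen-wide mean plus 3 SD, about 51%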;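 note: 0% = DMSO wells and 100% = benzethonium chloride 70 µM positive control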). Conditions: K562-ABCB6 porphyrin accumulation, 1 h, at 10 µM, stronger effect = higher value.
A short description of assay [16]: promoters of myeloid differentiation in arrested cells, primary screen, cell-based, GFP/MAC1 double positive, flow cytometry, validation set (AID 588685).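 Note: compound exposure lasts four days before antibody staining and flow analysis; 0% = DMSO wells and 100% = 5 µM fulvestrant positive control.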 Conditions: ER-HoxA9 marrow cells, stronger effect = higher value, normalized: vehicle 0, fulvestrant 100.

Chain of Integrin beta-1 (Homo sapiens) + Integrin alpha-4 (Homo sapiens) (P05556 whole entry, looked up): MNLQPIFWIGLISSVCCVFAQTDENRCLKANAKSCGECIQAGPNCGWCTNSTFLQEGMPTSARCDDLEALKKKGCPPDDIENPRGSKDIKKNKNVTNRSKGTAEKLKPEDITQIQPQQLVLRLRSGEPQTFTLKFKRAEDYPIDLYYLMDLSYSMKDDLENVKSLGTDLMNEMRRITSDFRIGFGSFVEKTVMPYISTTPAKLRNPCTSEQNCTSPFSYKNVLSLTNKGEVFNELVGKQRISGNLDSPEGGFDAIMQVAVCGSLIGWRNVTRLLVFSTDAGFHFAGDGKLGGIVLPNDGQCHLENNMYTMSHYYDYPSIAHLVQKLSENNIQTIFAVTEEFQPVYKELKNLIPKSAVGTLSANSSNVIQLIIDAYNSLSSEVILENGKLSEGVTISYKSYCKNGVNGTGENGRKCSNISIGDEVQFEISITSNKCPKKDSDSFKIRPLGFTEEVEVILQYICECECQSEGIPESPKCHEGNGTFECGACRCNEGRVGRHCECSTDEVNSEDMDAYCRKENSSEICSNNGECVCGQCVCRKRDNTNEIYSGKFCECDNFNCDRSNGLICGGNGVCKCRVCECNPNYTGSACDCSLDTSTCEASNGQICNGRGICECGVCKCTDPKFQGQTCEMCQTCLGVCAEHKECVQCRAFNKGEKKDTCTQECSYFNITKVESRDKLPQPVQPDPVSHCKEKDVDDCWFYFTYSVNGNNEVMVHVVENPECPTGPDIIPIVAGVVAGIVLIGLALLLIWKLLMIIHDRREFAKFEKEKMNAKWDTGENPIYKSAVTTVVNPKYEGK
Chain of Integrin beta-1 (Homo sapiens) + Integrin alpha-4 (Homo sapiens) (P13612 whole entry, looked up): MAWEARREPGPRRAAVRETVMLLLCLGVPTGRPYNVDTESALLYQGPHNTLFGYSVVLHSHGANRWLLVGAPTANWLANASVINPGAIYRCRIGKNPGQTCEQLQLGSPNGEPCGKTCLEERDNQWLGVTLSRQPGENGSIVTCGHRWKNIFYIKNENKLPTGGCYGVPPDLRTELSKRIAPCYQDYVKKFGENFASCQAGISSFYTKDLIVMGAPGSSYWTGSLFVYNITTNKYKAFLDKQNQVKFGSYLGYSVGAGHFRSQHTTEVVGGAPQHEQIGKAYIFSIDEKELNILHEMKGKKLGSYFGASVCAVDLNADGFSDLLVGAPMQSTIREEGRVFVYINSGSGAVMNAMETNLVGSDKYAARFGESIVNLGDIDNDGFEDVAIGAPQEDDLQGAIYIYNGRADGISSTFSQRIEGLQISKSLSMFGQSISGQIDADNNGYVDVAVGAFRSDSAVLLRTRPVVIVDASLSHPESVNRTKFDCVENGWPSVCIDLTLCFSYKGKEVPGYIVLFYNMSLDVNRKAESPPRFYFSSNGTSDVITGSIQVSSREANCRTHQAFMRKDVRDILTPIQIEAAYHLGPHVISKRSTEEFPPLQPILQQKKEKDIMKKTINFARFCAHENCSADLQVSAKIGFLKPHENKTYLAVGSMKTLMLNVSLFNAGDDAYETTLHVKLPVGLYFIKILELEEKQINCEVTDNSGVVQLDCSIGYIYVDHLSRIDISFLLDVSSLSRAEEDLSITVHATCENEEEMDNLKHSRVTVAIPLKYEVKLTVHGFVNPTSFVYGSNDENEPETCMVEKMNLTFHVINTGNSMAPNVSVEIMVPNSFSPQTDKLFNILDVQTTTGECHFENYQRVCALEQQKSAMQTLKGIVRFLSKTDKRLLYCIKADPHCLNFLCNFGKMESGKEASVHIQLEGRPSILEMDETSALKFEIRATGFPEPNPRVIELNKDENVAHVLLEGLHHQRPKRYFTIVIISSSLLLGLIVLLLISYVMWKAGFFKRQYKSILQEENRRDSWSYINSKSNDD
Chain of ATP-binding cassette sub-family B member 6 (Homo sapiens) (Q9NP58 whole entry, looked up): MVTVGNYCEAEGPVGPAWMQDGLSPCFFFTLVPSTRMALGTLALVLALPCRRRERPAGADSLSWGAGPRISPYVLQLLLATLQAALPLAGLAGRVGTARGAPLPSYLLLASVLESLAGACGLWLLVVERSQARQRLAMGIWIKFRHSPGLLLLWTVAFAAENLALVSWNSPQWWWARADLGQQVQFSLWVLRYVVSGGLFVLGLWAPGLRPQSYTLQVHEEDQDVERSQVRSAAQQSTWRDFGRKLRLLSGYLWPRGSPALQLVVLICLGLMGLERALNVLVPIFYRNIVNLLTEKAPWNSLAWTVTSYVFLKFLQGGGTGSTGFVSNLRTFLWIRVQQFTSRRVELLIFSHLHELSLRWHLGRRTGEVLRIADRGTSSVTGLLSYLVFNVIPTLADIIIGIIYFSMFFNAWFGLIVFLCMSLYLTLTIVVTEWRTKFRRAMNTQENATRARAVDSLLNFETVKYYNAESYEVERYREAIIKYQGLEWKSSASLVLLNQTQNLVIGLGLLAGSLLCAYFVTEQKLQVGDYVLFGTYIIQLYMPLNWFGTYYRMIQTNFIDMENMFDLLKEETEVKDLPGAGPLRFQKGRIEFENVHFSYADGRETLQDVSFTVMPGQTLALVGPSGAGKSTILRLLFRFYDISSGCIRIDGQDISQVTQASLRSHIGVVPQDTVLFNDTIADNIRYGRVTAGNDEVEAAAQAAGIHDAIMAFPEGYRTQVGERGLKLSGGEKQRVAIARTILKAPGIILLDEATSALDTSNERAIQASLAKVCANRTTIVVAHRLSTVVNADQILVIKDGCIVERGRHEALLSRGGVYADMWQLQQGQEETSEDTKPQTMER
Chain of Beta-adrenergic receptor kinase 1 (Homo sapiens) (P25098 whole entry, looked up): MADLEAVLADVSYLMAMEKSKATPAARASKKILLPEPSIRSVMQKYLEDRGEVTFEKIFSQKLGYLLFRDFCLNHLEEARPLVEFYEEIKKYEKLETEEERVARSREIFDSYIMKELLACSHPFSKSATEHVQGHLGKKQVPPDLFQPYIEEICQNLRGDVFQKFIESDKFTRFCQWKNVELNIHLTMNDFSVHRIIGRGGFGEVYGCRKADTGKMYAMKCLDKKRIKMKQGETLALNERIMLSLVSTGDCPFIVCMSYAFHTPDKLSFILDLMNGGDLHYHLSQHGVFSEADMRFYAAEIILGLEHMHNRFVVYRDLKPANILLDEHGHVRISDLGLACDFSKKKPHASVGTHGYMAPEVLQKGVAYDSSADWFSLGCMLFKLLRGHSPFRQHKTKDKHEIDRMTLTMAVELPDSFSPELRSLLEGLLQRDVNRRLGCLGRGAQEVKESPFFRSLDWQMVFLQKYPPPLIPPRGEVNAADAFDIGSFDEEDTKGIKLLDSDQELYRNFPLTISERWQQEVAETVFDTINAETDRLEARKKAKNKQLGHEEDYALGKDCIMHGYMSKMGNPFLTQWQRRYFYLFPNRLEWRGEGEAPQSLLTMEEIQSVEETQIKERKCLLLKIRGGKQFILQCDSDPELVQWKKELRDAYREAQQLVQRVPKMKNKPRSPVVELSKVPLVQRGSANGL

Regarding `COc1ccc(C2C(C(=O)c3ccco3)=C(O)C(=O)N2CC2CCCO2)cc1` (stereo not given), the percent of DMSO control GFP in assay [1] was 102% (inactive). For the same compound, the GFP response vs DMSO in [2] is 105% (inactive); in [4] it was 99.3% (inactive). Further, the percent response of DMSO control in [3] is 104% (inactive). Besides, the GFP response, % of DMSO in assay [5] is 95.3% (inactive). The compound also yielded a double positive events in assay [6] of 62.9%. The vesicle binding response in [6] is 351% (inactive). The inhibition in assay [7] is -7.72% (inactive); in assay [11] it was 25.3% (inactive); in assay [15], 3% (inactive). Also, the superoxide response (% of plate) in [8] was 105% (inactive). For the same compound, the aptamer binding inhibition in assay [9] was 3% (inactive). Further, the response is -3.98% (inactive) in assay [10] and -4.81% (inactive) in [12]. For the same compound, in assay [13], the binding (% of control) is 98.9% (inactive). In addition, in assay [14], the efflux inhibition (fraction of control) is 0.05 (inactive). The differentiation response in assay [16] is -5.62% (inactive).
`Nc1cc(-c2ccncc2)c[nH]c1=O`: in [1], the percent of DMSO control GFP is 103% (inactive). For the same compound, the GFP response vs DMSO is 103% (inactive) in assay [2] and 102% (inactive) in assay [4]. In addition, in assay [3], the percent response of DMSO control was 112% (inactive). Moreover, the GFP response, % of DMSO in [5] is 105% (inactive). The same compound returned a double positive events in assay [6] of 63.1%. Further, the vesicle binding response in assay [6] was 184% (inactive). Further, the inhibition in [7] was -11.8% (inactive); in assay [11] it was -8.58% (inactive); in assay [15] it was -6% (inactive). In assay [8], the superoxide response (% of plate) is 82.5% (inactive). The aptamer binding inhibition in [9] was -6% (inactive). For the same compound, the response in assay [10] is 8.85% (inactive); in assay [12], -0.06% (inactive). The binding (% of control) in assay [13] is 105% (inactive). Besides, in [14], the efflux inhibition (fraction of control) was 0.015 (inactive). Besides, in [16], the differentiation response is -4.57% (inactive).
Consider `Cc1ncoc1C(=O)N1CCCC(C(=O)c2ccc(-c3ccccc3)c(F)c2)C1` (stereo not given), for which the percent of DMSO control GFP in [1] was 102% (inactive). In addition, the GFP response vs DMSO in [2] is 121% (inactive); in assay [4] it was 76.5% (inactive). In [3], the percent response of DMSO control was 112% (inactive). Besides, in assay [5], the GFP response, % of DMSO was 94% (inactive). For the same compound, the double positive events in [6] stood at 49.9%. Moreover, the vesicle binding response in assay [6] was 220% (inactive). For the same compound, the figures for the inhibition in [7], in assay [11] and in assay [15] were -3.24% (inactive), 4.25% (inactive) and 12% (inactive), respectively. For the same compound, the superoxide response (% of plate) in assay [8] was 110% (inactive). For the same compound, in assay [9], the aptamer binding inhibition was 8% (inactive). For the same compound, the values for the response in assay [10] and in assay [12] were -19.4% (inactive) and -6.69% (inactive), respectively. For the same compound, the binding (% of control) in assay [13] is 101% (inactive). Further, the efflux inhibition (fraction of control) in [14] is 0.01 (inactive). Besides, the differentiation response in [16] was 0.82% (inactive).
For the compound `CC(=O)N(CCC(Cc1ccccc1)c1ccc2c(c1)OCO2)Cc1ccc(Cl)cc1` (stereo not given), in assay [1], the percent of DMSO control GFP was 93.9% (inactive). The results for the GFP response vs DMSO in [2] and in assay [4] were 113% (inactive) and 79.2% (inactive), respectively. Also, in [3], the percent response of DMSO control is 103% (inactive). The GFP response, % of DMSO in assay [5] was 92.2% (inactive). Besides, the double positive events in assay [6] is 59.9%. Besides, the vesicle binding response in assay [6] is 165% (inactive). The inhibition is -9.06% (inactive) in assay [7], -8.25% (inactive) in assay [11] and 6% (inactive) in assay [15]. Further, the superoxide response (% of plate) in [8] is 102% (inactive). In addition, the aptamer binding inhibition in [9] was -1% (inactive). Besides, the values for the response in assay [10] and in assay [12] were -1.43% (inactive) and -2% (inactive), respectively. Further, the binding (% of control) in [13] was 104% (inactive). For the same compound, the efflux inhibition (fraction of control) in assay [14] was 0.05 (inactive). Also, in assay [16], the differentiation response is -3.28% (inactive).
`CC(C)(C)c1ccc(/C=C/C(=O)N2CCCCC2)cc1`: in [1], the percent of DMSO control GFP was 96.1% (inactive). For the same compound, the GFP response vs DMSO was 103% (inactive) in assay [2] and 116% (inactive) in assay [4]. Also, in [3], the percent response of DMSO control is 78.7% (inactive). The GFP response, % of DMSO in assay [5] was 97.7% (inactive). This compound also gave a double positive events in assay [6] of 59.2%. For the same compound, in assay [6], the vesicle binding response is 150% (inactive). Moreover, the inhibition in assay [7] was 10.5% (inactive); in assay [11], 3.48% (inactive); in [15], 8% (inactive). Also, the superoxide response (% of plate) in [8] is 98.8% (inactive). Also, the aptamer binding inhibition in [9] was 1% (inactive). In addition, the response in [10] was 46.6% (active); in assay [12], -0.06% (inactive). The binding (% of control) in assay [13] is 98.4% (inactive). Besides, in [14], the efflux inhibition (fraction of control) was 0.26 (inactive). The differentiation response in assay [16] was 8.8% (inactive).
